The source of these data is PubChem BioAssay (Tox21).

The structures appear in SMILES notation. Inconclusive results are not listed. The source made the active and inactive calls. Calls come from the whole dose curve; as a rule, active = well fitted cell-killing curve with a large enough effect in the repeat runs; inconclusive = weak or mixed curves, or effect the other way; inactive = flat fitted curve, though single readings scatter.
% is set by controls: 0 for no effect and ±100 for the full control effect; potency is the fitted concentration of half-maximal effect.

The assay is described as follows: qHTS RealTime-Glo MT Cell Viability Assay in HEK293 cells - 8 hour (AID 1224887). For activity change, negative = cytotoxicity: top concentration of the series differs between compounds. Note: nearly all actives have a fitted effect of over 50% in size. To be noted: RealTime-Glo luminescence; series mostly up to 76.8 µM; activity change, negative = cytotoxicity: at the top concentration. From the text:
U.S. Tox21 Program National Center for Advancing Translational Sciences [NCATS] NIH Chemical Genomics Center [NCGC] U.S. Environmental Protection Agency [EPA] National Institutes of Environmental Health Sciences [NIEHS] National Toxicology Program [NTP] U.S. Food and Drug Administration [FDA] Tox21 Assay Overview: Measure of cell viability is critical in the cell-base assay. Analysis of cell viability is necessary for the characterization of cell responses to cytotoxic drugs and environmental stress. A RealTime-Glo MT Cell Viability Assay to monitor cell viability in real time of continues cell culture during 40 hours of compound treatment was used to screen Tox21 10K library compounds in Hek293 cells. The RealTime-Glo MT Cell Viability Assay is a nonlytic, homogeneous, bioluminescent method to measure cell viability in real time using a simple, plate-based method. The assay involves adding NanoLuc luciferase and a cell-permeant prosubstrate to cells in culture. Viable cells reduce the proprietary prosubstrate to generate a substrate for NanoLuc luciferase. This substrate diffuses from cells into the surrounding culture medium, where it is rapidly used by the NanoLuc Enzyme to produce a luminescent signal. The signal correlates with the number of viable cells, making the assay well suited for cytotoxicity studies.
Tox21 Assay Protocol Summary: The mixture of Hek293 cell suspension and reagents were dispensed at 600cells/6 ul/well in 1536-well tissue culture treated black solid bottom plates using a Multidrop dispenser. After the assay plates were incubated at a 37 C/5% CO2 incubator for 5 hours, 23 nL of compounds dissolved in DMSO, positive and negative controls was transferred to the assay plate by a pintool work station. The plates were incubated at 37 C for 40 hours. The luminescence intensity were measured at 0h, 8h, 16h, 24h, 32h and 40h time points using ViewLux plate reader during compound treatment.
Take `COC(=O)c1sccc1S(N)(=O)=O`: the “activity change, negative = cytotoxicity” value was 0.034% (inactive).
Still for that read-out and setting: the result for `CC(=O)C(=O)CC(C)C` reads 6.61% (inactive); that for `SCCc1cnccn1`, 2.8% (inactive); that for `CC(C)(C(=O)c1cccnc1)c1cccnc1`, 4.09% [at 35.3 µM] (inactive).
Same read-out and setting: next, `CCCCC[C@H](O)/C=C/[C@H]1[C@H](O)CC(=O)[C@@H]1C/C=C\CCCC(=O)O`: -0.121% [at 35.3 µM] (inactive); `O=C1OC(=O)c2c(Br)c(Br)c(Br)c(Br)c21`: 0.453% (inactive).
Take `CCCCCCCCCCCCCOC(=O)CCSCCC(=O)OCCCCCCCCCCCCC`: the activity change, negative = cytotoxicity is -5.3% [at 15.8 µM] (inactive).
Still for that read-out and setting: the result for `N[C@@H](Cc1cc(I)c(O)c(I)c1)C(=O)O` reads 1.77% [at 35.3 µM] (inactive).
Regarding `CC(CCc1ccc(O)cc1)NCCc1ccc(O)c(O)c1` (stereo not given), the “activity change, negative = cytotoxicity” value is -0.478% [at 35.3 µM] (inactive).
`CCCCCCCCCCCCCC(=O)OCC(O)CO` (stereo not given): the “activity change, negative = cytotoxicity” value is 0.139% (inactive).
For `O=C(O)c1cccc(Oc2ccccc2)c1`, the “activity change, negative = cytotoxicity” value was -3.57% (inactive).
Same read-out and setting: the result for `CCN(CC)CC(=O)Nc1c(C)cccc1C(=O)OC` reads 3.6% [at 35.3 µM] (inactive); that for `CCCCCC`, 3.55% (inactive); that for `Nc1ccc(NC(=O)c2ccc(N)cc2)cc1`, 0.126% (inactive).
As to `CC[C@H]1OC(=O)[C@H](C)[C@@H](O[C@H]2C[C@@](C)(OC)[C@@H](O)[C@H](C)O2)[C@H](C)[C@@H](O[C@@H]2O[C@H](C)C[C@H](N(C)C)[C@H]2O)[C@](C)(O)C[C@@H](C)C(=O)[C@H](C)[C@@H](O)[C@]1(C)O`, the “activity change, negative = cytotoxicity” value is -6.96% [at 35.3 µM] (inactive).
Still for that read-out and setting: the result for `CC1C(C)(C)C2=C(C(=O)CCC2)C1(C)C` (stereo not given) reads -12.8% (inactive).
Consider `O=[N+]([O-])C1(Br)COCOC1`, for which the Potency is 49 µM (active).
As to `BrC(Br)C(Br)Br`, the “activity change, negative = cytotoxicity” value is -5.3% (inactive).
On the same count and under the same terms, the result for `O=C1[C@@H]2[C@H]3CC[C@H](C3)[C@@H]2C(=O)N1CCCCN1CCN(c2ncccn2)CC1` reads 0.398% [at 35.3 µM] (inactive).
As to `O=C1OC[C@H](Cc2cccc(O)c2)[C@H]1Cc1cccc(O)c1`, the “activity change, negative = cytotoxicity” value was -0.997% [at 35.3 µM] (inactive).
On the same count and under the same terms, next, `O=C1NC(=O)c2cccc3cccc1c23`: -7.86% (inactive).
Consider `C=C(C)c1ccccc1`, for which the “activity change, negative = cytotoxicity” value was -0.573% (inactive).
Turning to `CNc1c2c(nn1C)CCCC2`, the “activity change, negative = cytotoxicity” value was -7.47% [at 35.3 µM] (inactive).
Regarding `COc1ccc(N)c([N+](=O)[O-])c1`, the “activity change, negative = cytotoxicity” value is -17.7% (inactive).
Turning to `CCOC(=O)N1CCC(Nc2ccc(Cl)cc2N)CC1`, the “activity change, negative = cytotoxicity” value is -27% [at 35.3 µM] (inactive).
For `O=P(O)(O)Oc1ccccc1`, the “activity change, negative = cytotoxicity” value is 7.58% (inactive).
As for `CNS(=O)(=O)c1cc(C(=O)N2CCC(CCN3C4CCC3CC(n3c(C)nc5ccccc53)C4)(c3cccc(F)c3)CC2)c(Cl)cc1F` (stereo not given), the Potency was 3.89 µM (active).
On to `CC(C)C1CCC(C(=O)N[C@H](Cc2ccccc2)C(=O)O)CC1` (stereo not given in full), for which the “activity change, negative = cytotoxicity” value is 2.54% [at 35.3 µM] (inactive).
Regarding `CCN(CC)CCNC(=O)c1cc(Cl)c(N)cc1OC`, the “activity change, negative = cytotoxicity” value was -2.23% [at 35.3 µM] (inactive).
For `CC(=O)C(C)=O`, the “activity change, negative = cytotoxicity” value is 8.23% (inactive).
Turning to `CCOC(=O)C(C)O` (stereo not given), the “activity change, negative = cytotoxicity” value is 9.58% (inactive).
As to `CN1CCCN(C(c2ccccc2)c2ccc(Cl)cc2)CC1` (stereo not given), the “activity change, negative = cytotoxicity” value was 1.06% [at 35.3 µM] (inactive).
With `CC1CCC(C(C)CS)CC1S` (stereo not given), the “activity change, negative = cytotoxicity” value is -21.1% (inactive).
For `CC(=O)OCC(C)C`, the “activity change, negative = cytotoxicity” value is 1.41% (inactive).
On to `O=C(NS(=O)(=O)/C=C/c1ccccc1)c1ccc(F)cc1Cl`, for which the “activity change, negative = cytotoxicity” value was -14.3% (inactive).
On to `C=C(C)C(=O)OCCC(F)(F)C(F)(F)C(F)(F)C(F)(F)C(F)(F)C(F)(F)F`, for which the “activity change, negative = cytotoxicity” value was -2.94% (inactive).
For the molecule `COC(=O)CC(C(C)=O)C(=O)OC` (stereo not given), the “activity change, negative = cytotoxicity” value was 1.06% (inactive).
Turning to `CC[C@@H](CO)NCCN[C@@H](CC)CO`, the “activity change, negative = cytotoxicity” value is 4.01% [at 35.3 µM] (inactive).
Turning to `CC1=C2[C@@H]([C@H](C)CC[C@H]2/C=C(\C)C(=O)O)[C@H](O)C1`, the “activity change, negative = cytotoxicity” value is -1.72% (inactive).
Regarding `O=C(Nc1ccc(C(=O)O)c(O)c1)c1ccccc1`, the “activity change, negative = cytotoxicity” value is 7.21% [at 35.3 µM] (inactive).
